Measured values as given in the supplement of paper PMC10849652.
The full data set covers some 8,800 targets. This sample favours those with a hit. About 0.5% of all pairs of compound and target were hits.

Assays:
Assay in all cases: log2 fold change, soluble protein after heating vs DMSO (PISA); higher = thermal stabilisation; K562 lysate, 10 uM; active = over 0.2 and 3.5 SD of the protein, either way, in both replicates (recomputed)
[1] = compound: CC(=O)c1cnc2ccc(-c3cc(Cl)c(O)c(Cl)c3)nc2c1N[C@H]1CC[C@H](CN(C)C)CC1
In short: (§1)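 Log-two fold change in thermal stability relative to solvent controls is reported from duplicates. For each sample, crude K562 extract from dounce-homogenised pellets in PBS pH 7.4 with 1 mM MgCl2, at 1 mg/mL protein, was treated with 10 μM compound for 30 min. Aliquots heated for 3 min across 48°C-58°C were pooled, brought to 0.5% NP-40 at 4°C and cleared at 21,000xg for 90 min. The supernatant was quantified by TMTpro 16plex LC-MS/MS with channel sums equalised.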

ralimetinib = compound: CC(C)(C)Cn1c(N)nc2ccc(-c3[nH]c(C(C)(C)C)nc3-c3ccc(F)cc3)nc21 [ralimetinib]
In short: as §1

[2] = compound: CC(C)(O)CC(=O)NCCn1ccc2ncnc(Nc3ccc(Oc4cccc(C(F)(F)F)c4)c(Cl)c3)c21
In short: as §1

[3] = compound: CC(C)C1=C2N=C(C=C(N2N=C1)NCC3=CC=CC=C3)NCCCCCCN
In short: as §1

[4] = compound: CC1=C(C(CC(=O)N1)C2=CC=C(C=C2)C(F)(F)F)C(=O)NC3=C(C=C4C(=C3)C=NN4)F
In short: as §1

[5] = compound: CC1=C(C2=C(C=C1)C(=O)C3=CC=CC=C3N2CCCN)C
In short: as §1

[6] = compound: CC1=C(C=C(C=C1)NC(=O)C2=CC(=CC=C2)N(C)C)NC(=O)C3=CC=C(C=C3)O
In short: as §1

[7] = compound: CC1=CC=C(C=C1)SC2=C3C=C(SC3=CN=C2)C(=O)N
In short: as §1

vemurafenib = compound: CCCS(=O)(=O)Nc1ccc(F)c(C(=O)c2c[nH]c3ncc(-c4ccc(Cl)cc4)cc23)c1F [vemurafenib]
In short: as §1

[8] = compound: CCCS(=O)(=O)Nc1ccc(F)c(C(=O)c2c[nH]c3ncc(Cl)cc23)c1F
In short: as §1

[9] = compound: CC[C@@H]1C(=O)N(C)c2cnc(Nc3ccc(C(=O)NC4CCN(C)CC4)cc3OC)nc2N1C1CCCC1
In short: as §1

volasertib = compound: CC[C@@H]1C(=O)N(C)c2cnc(Nc3ccc(C(=O)N[C@H]4CC[C@H](N5CCN(CC6CC6)CC5)CC4)cc3OC)nc2N1C(C)C [volasertib]
In short: as §1

[10] = compound: CCn1c(C(=O)N(C2CC2)C2CC2)cc2c3c(ncn3C)c(Nc3cc(C)n(C)n3)nc21
In short: as §1

[11] = compound: CCn1cc(-c2ccnc3[nH]c(-c4cccc(CN(C)C)c4)cc23)c(-c2ccc(NC(=O)N(C)C)cc2)n1
In short: as §1

[12] = compound: CN1CCC(CNc2ccc3ncc(-c4cccc(OC(F)(F)F)c4)n3n2)CC1
In short: as §1

saracatinib = compound: CN1CCN(CCOc2cc(OC3CCOCC3)c3c(Nc4c(Cl)ccc5c4OCO5)ncnc3c2)CC1 [saracatinib]
In short: as §1

[13] = compound: CC1=C(C=C(C=C1)NC(=O)C2=CC(=CC=C2)C(C)(C)C#N)NC3=CC4=C(C=C3)N=CN(C4=O)C
In short: as §1

sotrastaurin = compound: CN1CCN(c2nc(C3=C(c4c[nH]c5ccccc45)C(=O)NC3=O)c3ccccc3n2)CC1 [sotrastaurin]
In short: as §1

ibrutinib = compound: C=CC(=O)N1CCC[C@@H](n2nc(-c3ccc(Oc4ccccc4)cc3)c3c(N)ncnc32)C1 [ibrutinib]
In short: as §1

barasertib = compound: CCN(CCCOc1ccc2c(Nc3cc(CC(=O)Nc4cccc(F)c4)[nH]n3)ncnc2c1)CCOP(=O)(O)O [barasertib]
In short: as §1

Measured: log2 fold change

MDM1 (UniProt Q8TC05)
UniProt Q8TC05, sequence (Q8TC05 whole entry, looked up): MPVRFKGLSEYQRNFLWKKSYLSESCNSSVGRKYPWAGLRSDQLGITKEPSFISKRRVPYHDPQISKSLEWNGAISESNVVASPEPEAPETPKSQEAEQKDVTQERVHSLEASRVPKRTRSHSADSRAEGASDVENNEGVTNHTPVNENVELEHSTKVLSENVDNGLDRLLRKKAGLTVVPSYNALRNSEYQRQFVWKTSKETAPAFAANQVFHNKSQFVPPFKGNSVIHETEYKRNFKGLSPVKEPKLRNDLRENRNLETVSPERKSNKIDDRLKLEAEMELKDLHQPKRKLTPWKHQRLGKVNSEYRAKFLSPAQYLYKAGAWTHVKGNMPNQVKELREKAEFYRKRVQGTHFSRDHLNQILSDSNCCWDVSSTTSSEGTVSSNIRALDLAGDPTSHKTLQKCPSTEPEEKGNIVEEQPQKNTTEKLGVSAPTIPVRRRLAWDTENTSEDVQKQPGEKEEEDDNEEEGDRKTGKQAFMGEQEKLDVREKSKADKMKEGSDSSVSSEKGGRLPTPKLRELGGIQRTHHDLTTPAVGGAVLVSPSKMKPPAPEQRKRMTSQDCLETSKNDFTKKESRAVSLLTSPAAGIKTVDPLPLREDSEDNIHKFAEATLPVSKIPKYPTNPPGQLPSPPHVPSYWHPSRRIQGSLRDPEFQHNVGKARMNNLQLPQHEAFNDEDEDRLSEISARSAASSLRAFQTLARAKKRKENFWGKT
active: [11] -1.5 | [12] 0.512
inactive: [1] -0.006 | ralimetinib 0.037 | [2] -0.054 | [3] -0.029 | [4] -0.027 | [5] 0.022 | [6] -0.019 | [7] -0.079 | vemurafenib 0.024 | [8] 0.053 | [9] -0.05 | volasertib 0.024 | [10] 0.075 | saracatinib 0.013

LYN isoform 2 (UniProt P07948)
inactive: ralimetinib -0.104 | [2] 0.106 | [3] -0.061 | [4] -0.432 | [5] -0.226 | [13] 0.333 | [6] -0.008 | [9] -0.077 | [10] -0.075 | [11] -0.031 | [12] 0.024 | saracatinib 0.353 | sotrastaurin 0.074

MAPK7 (UniProt Q13164)
UniProt Q13164, sequence (Q13164 whole entry, looked up): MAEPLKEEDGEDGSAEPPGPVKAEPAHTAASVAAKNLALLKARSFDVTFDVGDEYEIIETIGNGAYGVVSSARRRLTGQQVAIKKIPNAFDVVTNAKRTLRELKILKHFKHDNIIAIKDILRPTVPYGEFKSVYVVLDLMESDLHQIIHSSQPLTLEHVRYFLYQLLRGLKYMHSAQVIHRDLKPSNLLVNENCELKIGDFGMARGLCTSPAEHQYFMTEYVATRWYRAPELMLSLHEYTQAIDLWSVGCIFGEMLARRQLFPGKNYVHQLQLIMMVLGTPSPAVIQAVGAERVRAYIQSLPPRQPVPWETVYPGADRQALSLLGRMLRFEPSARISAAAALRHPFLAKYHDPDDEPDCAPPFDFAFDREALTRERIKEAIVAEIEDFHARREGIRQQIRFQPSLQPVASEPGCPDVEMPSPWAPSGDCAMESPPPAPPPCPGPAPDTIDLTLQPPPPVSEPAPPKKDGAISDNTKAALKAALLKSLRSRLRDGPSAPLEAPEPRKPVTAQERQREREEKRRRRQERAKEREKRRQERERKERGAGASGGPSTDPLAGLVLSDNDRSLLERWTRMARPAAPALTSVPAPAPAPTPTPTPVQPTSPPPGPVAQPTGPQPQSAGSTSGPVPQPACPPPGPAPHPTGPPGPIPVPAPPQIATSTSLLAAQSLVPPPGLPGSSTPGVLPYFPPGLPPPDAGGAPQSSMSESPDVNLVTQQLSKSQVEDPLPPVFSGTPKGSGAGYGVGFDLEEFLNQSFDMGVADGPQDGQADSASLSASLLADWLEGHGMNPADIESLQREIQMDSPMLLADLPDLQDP
active: [1] 0.388
inactive: [3] 0.025 | [13] -0.034 | [7] -0.013 | [8] 0.024 | [9] 0.072 | volasertib -0.056 | [11] -0.084 | [12] -0.101 | sotrastaurin -0.031

MEX3A (UniProt A1L020)
inactive: ralimetinib -0.21 | [2] -0.123 | [4] -0.076 | [5] 0.003 | [6] -0.162 | vemurafenib -0.094 | [10] 0.191 | saracatinib 0.055

MEGF8 (UniProt Q7Z7M0)
inactive: ibrutinib 0 | ralimetinib -0.019 | [2] -0.124 | [3] -0.057 | [5] 0.091 | [13] 0.079 | [6] 0.154 | barasertib 0.049 | [9] 0.076 | [10] -0.048 | [11] 0.124 | [12] 0.028 | saracatinib 0.283 | sotrastaurin -0.003

KRI1 (UniProt Q8N9T8)
inactive: ibrutinib -0.023 | ralimetinib 0.047 | [2] -0.018 | [3] 0.043 | [4] 0.074 | [5] -0.069 | [13] 0.02 | [6] 0.046 | vemurafenib -0.079 | barasertib -0.03 | [9] 0.005 | [10] 0.021 | [11] -0.005 | [12] -0.014 | saracatinib 0 | sotrastaurin 0.008

MRC2 (UniProt Q9UBG0)
inactive: [3] -0.015 | [4] 0.002 | [5] 0.03 | [13] 0.133 | [9] 0.205 | [11] 0.053 | [12] 0.124 | saracatinib 0.301 | sotrastaurin -0.054

MPDZ (UniProt O75970)
inactive: [1] 0.264 | ralimetinib 0.024 | [2] -0.157 | [3] -0.015 | [4] -0.173 | [5] 0.062 | [13] 0.057 | [6] 0.076 | [7] -0.029 | vemurafenib 0.059 | [8] 0.03 | [9] 0 | volasertib -0.026 | [10] -0.115 | [11] 0.129 | [12] -0.017 | saracatinib 0.088 | sotrastaurin 0.209

LSM11 (UniProt P83369)
inactive: [3] 0.004 | [5] -0.198 | [13] -0.161 | vemurafenib 0.077 | [9] 0.06 | [11] 0.115 | [12] 0.212 | saracatinib 0.076 | sotrastaurin -0.085

KIF26A (UniProt Q9ULI4)
inactive: ibrutinib -0.022 | ralimetinib -0.125 | [2] 0.084 | [3] 0.008 | [4] -0.02 | [5] 0.007 | [13] 0.033 | [6] -0.048 | vemurafenib 0.135 | barasertib 0 | [9] 0.08 | [10] -0.01 | [11] -0.076 | [12] -0.005 | saracatinib -0.067 | sotrastaurin -0.033

KIF3C (UniProt O14782)
inactive: [1] -0.041 | ralimetinib -0.038 | [2] -0.032 | [3] -0.015 | [4] 0.03 | [5] -0.116 | [13] -0.007 | [6] 0.023 | [7] 0.044 | vemurafenib 0.565 | [8] -0.213 | [9] -0.296 | volasertib 0.186 | [10] 0.018 | [11] -0.138 | [12] -0.037 | saracatinib 0.02 | sotrastaurin -0.022

MED28 (UniProt Q9H204)
inactive: [1] -0.067 | ralimetinib -0.032 | [2] -0.025 | [3] -0.002 | [4] -0.088 | [5] -0.039 | [13] 0.11 | [6] 0.021 | [7] 0.009 | [8] -0.004 | volasertib 0.096 | [10] 0.053 | [11] -0.063 | [12] 0.322 | saracatinib -0.032 | sotrastaurin -0.028

KIF2A isoform 2 (UniProt O00139)
inactive: [11] 0.129 | [12] 0.316

LRIF1 (UniProt Q5T3J3)
inactive: [1] -0.088 | ralimetinib -0.09 | [2] -0.055 | [3] 0.089 | [4] -0.143 | [5] -0.044 | [13] -0.031 | [6] 0.046 | [7] -0.197 | vemurafenib 0.213 | [8] -0.005 | [9] -0.009 | volasertib 0.042 | [10] 0.006 | [11] 0.105 | [12] 0.044 | saracatinib 0.046 | sotrastaurin 0.001

MPP5 (UniProt Q8N3R9)
UniProt Q8N3R9, sequence (Q8N3R9 whole entry, looked up): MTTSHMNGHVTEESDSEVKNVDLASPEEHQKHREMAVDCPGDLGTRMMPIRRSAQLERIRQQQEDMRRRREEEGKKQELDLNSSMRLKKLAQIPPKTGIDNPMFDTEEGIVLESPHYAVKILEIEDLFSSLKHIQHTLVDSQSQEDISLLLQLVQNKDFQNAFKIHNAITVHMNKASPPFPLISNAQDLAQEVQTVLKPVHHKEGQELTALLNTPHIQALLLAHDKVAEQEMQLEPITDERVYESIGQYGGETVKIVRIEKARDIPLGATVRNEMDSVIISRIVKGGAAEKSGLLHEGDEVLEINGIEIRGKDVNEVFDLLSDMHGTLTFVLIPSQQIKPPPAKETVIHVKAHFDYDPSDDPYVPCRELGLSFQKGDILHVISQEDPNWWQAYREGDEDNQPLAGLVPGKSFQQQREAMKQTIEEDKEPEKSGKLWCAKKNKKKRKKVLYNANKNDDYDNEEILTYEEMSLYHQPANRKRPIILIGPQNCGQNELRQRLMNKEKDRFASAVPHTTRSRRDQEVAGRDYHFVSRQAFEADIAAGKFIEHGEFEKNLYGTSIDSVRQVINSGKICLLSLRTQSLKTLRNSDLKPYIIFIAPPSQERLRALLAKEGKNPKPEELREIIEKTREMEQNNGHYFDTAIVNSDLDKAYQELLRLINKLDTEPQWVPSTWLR
inactive: ibrutinib 0 | ralimetinib 0.019 | [2] -0.063 | [3] -0.079 | [4] -0.082 | [5] -0.067 | [13] 0.017 | [6] 0.014 | vemurafenib -0.029 | barasertib -0.058 | [9] -0.011 | [10] 0.042 | [11] -0.084 | [12] -0.038 | saracatinib -0.04 | sotrastaurin -0.006

MAP3K6 (UniProt O95382)
UniProt O95382, sequence (O95382 whole entry, looked up): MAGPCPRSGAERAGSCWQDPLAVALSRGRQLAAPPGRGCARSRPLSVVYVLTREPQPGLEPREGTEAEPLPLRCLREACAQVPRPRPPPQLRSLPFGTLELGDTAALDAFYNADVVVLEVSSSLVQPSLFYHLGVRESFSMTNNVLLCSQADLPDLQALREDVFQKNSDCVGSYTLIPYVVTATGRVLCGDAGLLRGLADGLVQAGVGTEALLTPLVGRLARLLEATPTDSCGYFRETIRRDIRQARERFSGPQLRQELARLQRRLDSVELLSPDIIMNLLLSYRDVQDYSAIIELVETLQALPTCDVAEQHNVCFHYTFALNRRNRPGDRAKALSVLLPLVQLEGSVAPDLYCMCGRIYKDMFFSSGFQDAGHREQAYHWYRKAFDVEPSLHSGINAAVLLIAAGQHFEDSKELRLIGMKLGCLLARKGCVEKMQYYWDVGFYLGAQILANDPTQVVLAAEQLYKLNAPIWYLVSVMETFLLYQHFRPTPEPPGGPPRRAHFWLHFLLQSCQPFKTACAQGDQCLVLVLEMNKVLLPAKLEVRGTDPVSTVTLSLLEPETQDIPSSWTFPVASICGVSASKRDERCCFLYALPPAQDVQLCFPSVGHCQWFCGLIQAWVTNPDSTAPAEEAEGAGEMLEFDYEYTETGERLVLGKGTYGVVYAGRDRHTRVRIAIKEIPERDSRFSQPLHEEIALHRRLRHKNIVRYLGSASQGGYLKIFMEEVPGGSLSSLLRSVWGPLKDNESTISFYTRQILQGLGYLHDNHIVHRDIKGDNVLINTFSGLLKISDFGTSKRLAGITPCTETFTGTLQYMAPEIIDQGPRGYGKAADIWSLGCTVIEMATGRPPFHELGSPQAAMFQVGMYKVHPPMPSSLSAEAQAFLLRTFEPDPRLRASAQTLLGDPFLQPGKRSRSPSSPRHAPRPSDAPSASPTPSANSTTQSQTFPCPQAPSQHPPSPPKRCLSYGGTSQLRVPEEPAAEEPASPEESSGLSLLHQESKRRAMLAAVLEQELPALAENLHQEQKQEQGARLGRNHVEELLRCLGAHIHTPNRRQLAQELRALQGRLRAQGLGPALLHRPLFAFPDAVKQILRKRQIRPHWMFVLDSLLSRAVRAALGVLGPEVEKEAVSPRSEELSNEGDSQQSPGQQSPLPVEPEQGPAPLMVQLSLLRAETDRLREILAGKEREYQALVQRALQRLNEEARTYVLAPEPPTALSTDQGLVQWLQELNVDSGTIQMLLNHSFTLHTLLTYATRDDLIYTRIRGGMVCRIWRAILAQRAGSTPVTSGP
inactive: [4] -0.12 | vemurafenib -0.006 | [9] 0.164

KMT2B (UniProt Q9UMN6)
inactive: [3] 0.53 | [5] -0.135 | [13] -0.072 | [9] -0.1 | saracatinib 0.081 | sotrastaurin -0.206

MAP3K4 isoform 2 (UniProt Q9Y6R4)
inactive: [13] -0.005 | sotrastaurin -0.004

KRAS isoform 2 (UniProt P01116)
inactive: [1] 0.05 | ralimetinib 0.071 | [2] -0.078 | [3] -0.05 | [5] -0.011 | [13] -0.025 | [6] 0.004 | [7] 0.059 | [8] 0.019 | [9] 0.156 | volasertib -0.125 | [10] 0.077 | saracatinib -0.06 | sotrastaurin -0.013

MMS22L (UniProt Q6ZRQ5)
UniProt Q6ZRQ5, sequence (Q6ZRQ5 whole entry, looked up): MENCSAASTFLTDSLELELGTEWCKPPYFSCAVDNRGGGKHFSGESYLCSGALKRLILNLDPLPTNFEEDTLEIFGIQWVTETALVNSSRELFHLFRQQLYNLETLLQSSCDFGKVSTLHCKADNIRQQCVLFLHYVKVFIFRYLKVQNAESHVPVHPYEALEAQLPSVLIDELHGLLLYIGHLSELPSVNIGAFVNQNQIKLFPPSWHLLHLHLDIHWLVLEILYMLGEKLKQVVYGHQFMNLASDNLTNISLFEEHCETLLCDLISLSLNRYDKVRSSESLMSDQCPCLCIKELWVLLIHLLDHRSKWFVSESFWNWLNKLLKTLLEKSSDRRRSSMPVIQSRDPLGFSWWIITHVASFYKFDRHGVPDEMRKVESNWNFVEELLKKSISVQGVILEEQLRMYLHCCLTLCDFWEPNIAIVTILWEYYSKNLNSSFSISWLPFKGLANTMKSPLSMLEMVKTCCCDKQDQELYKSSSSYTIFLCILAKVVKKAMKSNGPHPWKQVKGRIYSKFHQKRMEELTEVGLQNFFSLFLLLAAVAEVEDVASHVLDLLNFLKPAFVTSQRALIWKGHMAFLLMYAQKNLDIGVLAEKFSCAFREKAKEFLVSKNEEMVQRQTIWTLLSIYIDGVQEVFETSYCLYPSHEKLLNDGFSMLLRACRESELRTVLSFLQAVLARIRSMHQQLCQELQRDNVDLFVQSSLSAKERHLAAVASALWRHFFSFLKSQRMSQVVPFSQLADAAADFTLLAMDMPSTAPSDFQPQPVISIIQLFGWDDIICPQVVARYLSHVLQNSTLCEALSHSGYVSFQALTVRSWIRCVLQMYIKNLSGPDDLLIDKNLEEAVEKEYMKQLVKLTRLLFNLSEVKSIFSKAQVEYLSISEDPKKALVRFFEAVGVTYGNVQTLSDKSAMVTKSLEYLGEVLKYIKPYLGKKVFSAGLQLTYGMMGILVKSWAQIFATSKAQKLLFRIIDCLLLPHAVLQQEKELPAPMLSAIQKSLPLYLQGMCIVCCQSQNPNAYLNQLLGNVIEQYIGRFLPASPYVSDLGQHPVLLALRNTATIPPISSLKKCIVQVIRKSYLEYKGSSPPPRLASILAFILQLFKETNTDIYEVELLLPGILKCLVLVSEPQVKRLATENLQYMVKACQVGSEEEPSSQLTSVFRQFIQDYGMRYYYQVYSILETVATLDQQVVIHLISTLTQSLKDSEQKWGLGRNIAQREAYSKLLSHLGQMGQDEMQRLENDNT
inactive: ibrutinib -0.025 | [1] 0.049 | [3] -0.085 | [4] 0.007 | [5] -0.042 | [13] -0.049 | [7] 0.007 | vemurafenib -0.044 | [8] 0.013 | barasertib 0.083 | [9] -0.182 | volasertib -0.119 | [11] 0.077 | [12] -0.083 | saracatinib 0.092 | sotrastaurin 0.012

MAPK12 (UniProt P53778)
UniProt P53778, sequence (P53778 whole entry, looked up): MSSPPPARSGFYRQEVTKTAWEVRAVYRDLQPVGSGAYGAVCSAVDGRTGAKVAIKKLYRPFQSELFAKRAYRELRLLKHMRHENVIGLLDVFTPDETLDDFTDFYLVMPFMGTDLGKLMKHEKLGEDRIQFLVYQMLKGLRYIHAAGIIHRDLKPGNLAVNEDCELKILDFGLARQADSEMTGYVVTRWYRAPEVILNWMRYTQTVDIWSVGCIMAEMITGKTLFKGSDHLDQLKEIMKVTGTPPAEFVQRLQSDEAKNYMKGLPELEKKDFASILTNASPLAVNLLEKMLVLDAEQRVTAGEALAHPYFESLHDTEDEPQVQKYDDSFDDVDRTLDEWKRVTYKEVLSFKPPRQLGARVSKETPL
inactive: ibrutinib 0.049 | ralimetinib -0.001 | [2] -0.029 | [3] -0.027 | [4] 0.074 | [5] 0.08 | [13] 0.002 | [6] -0.012 | vemurafenib 0.084 | barasertib -0.033 | [9] 0.105 | [10] -0.029 | [12] -0.169 | saracatinib 0.023
active: [11] 0.974
